# Laboratory results published in ChEMBL document CHEMBL3988442, “University of Dundee, Small-Polar-MMV Screening Library” (2021).
# For some assays here: Entries with a potency or affinity are not part of this list.
# Legend:
# Set-up in all cases: scale not given: direction of the effect not stated beside the values
# [1] = molecular target: Protein translocase subunit SecA (Escherichia coli (strain K12)) (UniProt P10408); assay: Assay to Identify E. coli SecA ATPase Inhibitors; assay type: functional; settings: 30 µM
# [2] = molecular target: T1, Ubiquitin-activating enzyme e1, putative (Leishmania donovani (strain BPK282A1)) (UniProt E9BSI1); assay: Leishmania donovani Ubiquitin Activating Enzyme (LdE1); assay type: functional; settings: 30 µM
# T1 sequence (whole entry): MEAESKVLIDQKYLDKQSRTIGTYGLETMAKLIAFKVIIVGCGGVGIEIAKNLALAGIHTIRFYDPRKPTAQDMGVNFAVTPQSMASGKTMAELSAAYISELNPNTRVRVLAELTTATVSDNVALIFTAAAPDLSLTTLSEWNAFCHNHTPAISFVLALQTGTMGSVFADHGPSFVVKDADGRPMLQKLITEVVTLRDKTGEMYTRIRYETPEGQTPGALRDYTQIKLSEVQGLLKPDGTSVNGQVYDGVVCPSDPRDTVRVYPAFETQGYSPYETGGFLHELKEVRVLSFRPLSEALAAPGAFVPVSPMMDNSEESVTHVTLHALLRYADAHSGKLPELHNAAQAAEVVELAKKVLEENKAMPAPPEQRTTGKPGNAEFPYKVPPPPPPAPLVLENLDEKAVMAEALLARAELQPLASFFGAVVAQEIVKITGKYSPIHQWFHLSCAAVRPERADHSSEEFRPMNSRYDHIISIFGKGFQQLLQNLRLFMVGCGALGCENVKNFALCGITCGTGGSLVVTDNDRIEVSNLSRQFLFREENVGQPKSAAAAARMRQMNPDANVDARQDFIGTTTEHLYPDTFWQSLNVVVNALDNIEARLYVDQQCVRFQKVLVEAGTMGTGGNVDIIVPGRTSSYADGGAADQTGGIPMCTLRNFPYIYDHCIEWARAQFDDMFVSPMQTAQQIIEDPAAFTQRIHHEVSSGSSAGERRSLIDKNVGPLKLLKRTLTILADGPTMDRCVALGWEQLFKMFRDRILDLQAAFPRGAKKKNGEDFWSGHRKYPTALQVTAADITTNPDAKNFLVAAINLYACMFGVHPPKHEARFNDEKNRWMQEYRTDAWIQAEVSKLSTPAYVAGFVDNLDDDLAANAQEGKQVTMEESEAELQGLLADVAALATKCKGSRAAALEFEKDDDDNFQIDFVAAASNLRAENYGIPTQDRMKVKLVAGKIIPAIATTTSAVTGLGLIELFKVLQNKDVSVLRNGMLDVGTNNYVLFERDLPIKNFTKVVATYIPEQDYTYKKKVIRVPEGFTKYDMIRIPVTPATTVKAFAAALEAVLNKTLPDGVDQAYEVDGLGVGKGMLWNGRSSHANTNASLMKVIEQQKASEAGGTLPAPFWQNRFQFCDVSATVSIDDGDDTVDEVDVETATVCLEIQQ
# [3] = molecular target: Sialic acid-binding Ig-like lectin 9 (Homo sapiens) (UniProt Q9Y336); assay: Hs-Siglec9 ALPHAscreen SOP 20170721; settings: 10 µM
# Trypanosoma cruzi = assay: Trypanosoma cruzi phosphomannomutase and mannose-1-phosphate guanylyltransferase assay; assay type: functional; settings: 10 µM
# [4] = molecular target: T2, Arginase-2, mitochondrial (Homo sapiens) (UniProt P78540); assay: in vitro enzyme assay to detect the production of urea directly proportional to the activity of Arginase II; assay type: functional; settings: 33.3 µM; also: in the data most compounds retested in dose-response had high values
# T2 sequence (whole entry): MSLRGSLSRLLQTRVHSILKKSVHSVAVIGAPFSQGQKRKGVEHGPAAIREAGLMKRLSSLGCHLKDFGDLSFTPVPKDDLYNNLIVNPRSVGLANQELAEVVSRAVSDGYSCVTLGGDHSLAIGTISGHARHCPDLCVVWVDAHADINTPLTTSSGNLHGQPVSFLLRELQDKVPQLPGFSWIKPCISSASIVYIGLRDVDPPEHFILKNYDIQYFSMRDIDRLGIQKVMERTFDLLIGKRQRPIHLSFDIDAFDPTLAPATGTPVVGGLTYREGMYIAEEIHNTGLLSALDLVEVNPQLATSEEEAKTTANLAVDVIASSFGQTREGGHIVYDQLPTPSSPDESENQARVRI
# [5] = molecular target: T3, Proteasome subunit beta (Trypanosoma cruzi) (UniProt O96673); assay: Trypanosoma cruzi proteasome chymotrypsin-like activity (TcProtChymo) assay.; also: in the data most compounds retested in dose-response had high values; assay type: functional; settings: 9.37 µM
# T3 sequence (whole entry): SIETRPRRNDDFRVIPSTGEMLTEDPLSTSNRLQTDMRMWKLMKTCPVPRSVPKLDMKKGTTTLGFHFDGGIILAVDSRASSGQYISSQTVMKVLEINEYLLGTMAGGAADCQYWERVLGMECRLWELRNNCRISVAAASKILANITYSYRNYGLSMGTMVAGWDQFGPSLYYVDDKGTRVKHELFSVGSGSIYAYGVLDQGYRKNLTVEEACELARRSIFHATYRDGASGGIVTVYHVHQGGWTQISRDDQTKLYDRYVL
# Homo sapiens = species: Homo sapiens; assay: To identify inhibition of the IFN signalling (Jak-Stat) pathway via expression of an eGFP reporter gene under the control of an IFN-stimulated response element (ISRE) containing MxA promoter.; assay type: functional; settings: 30 µM
# [6] = molecular target: T4, Tyrosyl-tRNA synthetase, putative (Trypanosoma cruzi (strain CL Brener)) (UniProt Q4DSP6); assay: Trypanosoma cruzi tyrosyl tRNA synthetase (TcYRS) _High Tyrosine SOP; assay type: functional; settings: 30 µM; also: in the data most compounds retested in dose-response had high values
# T4 sequence (whole entry): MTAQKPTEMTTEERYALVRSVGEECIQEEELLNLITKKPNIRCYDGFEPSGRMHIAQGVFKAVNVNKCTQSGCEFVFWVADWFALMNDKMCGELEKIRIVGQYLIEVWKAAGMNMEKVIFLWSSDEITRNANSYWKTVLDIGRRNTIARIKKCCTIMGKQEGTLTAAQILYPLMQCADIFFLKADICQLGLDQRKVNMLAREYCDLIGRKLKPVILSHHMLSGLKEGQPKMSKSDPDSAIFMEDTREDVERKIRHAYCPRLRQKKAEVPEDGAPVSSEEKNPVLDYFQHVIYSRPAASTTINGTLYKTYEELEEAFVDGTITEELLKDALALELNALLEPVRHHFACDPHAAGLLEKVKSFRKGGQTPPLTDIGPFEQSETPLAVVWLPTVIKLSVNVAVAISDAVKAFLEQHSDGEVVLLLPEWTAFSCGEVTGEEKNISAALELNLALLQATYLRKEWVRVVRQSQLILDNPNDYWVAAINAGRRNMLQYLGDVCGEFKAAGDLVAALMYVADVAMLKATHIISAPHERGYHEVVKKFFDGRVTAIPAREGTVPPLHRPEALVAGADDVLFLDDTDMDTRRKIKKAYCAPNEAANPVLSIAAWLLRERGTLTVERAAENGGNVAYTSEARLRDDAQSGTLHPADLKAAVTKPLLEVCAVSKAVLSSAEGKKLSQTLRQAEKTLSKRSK
# [7] = molecular target: T4, Tyrosyl-tRNA synthetase, putative (Trypanosoma cruzi (strain CL Brener)); assay: Trypanosoma cruzi tyrosyl tRNA synthetase (TcYRS) SOP; assay type: functional; settings: 30 µM
# [8] = molecular target: Chromo domain-containing protein 1 (Saccharomyces cerevisiae (strain ATCC 204508 / S288c) (Baker's yeast)) (UniProt P32657); assay: ScCHD-1 Enzyme Inhibition Assay; assay type: functional; settings: 30 µM; also: in the data most compounds retested in dose-response had high values
# Sequence of Chromo domain-containing protein 1 (Saccharomyces cerevisiae (strain ATCC 204508 / S288c) (Baker's yeast)) (P32657 whole entry, the tested form may be a part): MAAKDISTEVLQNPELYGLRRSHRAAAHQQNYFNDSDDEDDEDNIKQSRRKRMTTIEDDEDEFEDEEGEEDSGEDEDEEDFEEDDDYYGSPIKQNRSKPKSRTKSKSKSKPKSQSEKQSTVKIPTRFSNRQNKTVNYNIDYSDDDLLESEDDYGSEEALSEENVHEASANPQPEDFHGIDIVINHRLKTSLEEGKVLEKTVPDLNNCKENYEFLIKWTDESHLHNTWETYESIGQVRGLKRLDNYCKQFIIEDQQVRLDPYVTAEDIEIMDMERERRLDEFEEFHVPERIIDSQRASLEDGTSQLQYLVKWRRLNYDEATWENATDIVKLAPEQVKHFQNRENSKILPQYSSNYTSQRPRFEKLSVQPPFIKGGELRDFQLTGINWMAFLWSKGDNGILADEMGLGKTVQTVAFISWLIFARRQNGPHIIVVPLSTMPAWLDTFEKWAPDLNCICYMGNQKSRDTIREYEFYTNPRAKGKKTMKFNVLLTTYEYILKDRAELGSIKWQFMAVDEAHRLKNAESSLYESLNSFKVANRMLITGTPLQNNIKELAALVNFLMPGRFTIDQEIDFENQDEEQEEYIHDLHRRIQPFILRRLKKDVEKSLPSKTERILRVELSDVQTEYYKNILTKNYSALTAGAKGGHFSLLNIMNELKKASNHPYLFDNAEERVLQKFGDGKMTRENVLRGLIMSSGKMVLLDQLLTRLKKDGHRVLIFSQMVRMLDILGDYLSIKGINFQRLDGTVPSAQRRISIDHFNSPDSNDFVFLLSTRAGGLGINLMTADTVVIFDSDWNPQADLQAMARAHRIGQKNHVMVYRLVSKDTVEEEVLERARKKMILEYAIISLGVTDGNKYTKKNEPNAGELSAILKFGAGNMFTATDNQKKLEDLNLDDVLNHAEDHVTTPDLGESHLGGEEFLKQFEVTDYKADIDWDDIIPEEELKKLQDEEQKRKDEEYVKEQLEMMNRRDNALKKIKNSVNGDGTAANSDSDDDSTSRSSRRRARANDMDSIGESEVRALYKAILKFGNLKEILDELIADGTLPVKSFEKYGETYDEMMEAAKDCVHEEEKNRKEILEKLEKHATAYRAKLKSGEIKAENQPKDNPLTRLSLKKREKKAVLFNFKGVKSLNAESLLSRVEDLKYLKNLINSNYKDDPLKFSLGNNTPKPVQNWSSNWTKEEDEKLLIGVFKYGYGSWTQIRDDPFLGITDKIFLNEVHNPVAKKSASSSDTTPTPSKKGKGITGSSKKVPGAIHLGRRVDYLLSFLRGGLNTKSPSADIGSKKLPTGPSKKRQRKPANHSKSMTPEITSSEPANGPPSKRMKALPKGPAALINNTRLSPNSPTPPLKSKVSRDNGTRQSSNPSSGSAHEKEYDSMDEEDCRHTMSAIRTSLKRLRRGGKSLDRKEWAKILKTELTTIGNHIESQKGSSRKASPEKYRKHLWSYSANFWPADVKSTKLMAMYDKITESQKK
# Sequence of Protein translocase subunit SecA (Escherichia coli (strain K12)) (P10408 whole entry): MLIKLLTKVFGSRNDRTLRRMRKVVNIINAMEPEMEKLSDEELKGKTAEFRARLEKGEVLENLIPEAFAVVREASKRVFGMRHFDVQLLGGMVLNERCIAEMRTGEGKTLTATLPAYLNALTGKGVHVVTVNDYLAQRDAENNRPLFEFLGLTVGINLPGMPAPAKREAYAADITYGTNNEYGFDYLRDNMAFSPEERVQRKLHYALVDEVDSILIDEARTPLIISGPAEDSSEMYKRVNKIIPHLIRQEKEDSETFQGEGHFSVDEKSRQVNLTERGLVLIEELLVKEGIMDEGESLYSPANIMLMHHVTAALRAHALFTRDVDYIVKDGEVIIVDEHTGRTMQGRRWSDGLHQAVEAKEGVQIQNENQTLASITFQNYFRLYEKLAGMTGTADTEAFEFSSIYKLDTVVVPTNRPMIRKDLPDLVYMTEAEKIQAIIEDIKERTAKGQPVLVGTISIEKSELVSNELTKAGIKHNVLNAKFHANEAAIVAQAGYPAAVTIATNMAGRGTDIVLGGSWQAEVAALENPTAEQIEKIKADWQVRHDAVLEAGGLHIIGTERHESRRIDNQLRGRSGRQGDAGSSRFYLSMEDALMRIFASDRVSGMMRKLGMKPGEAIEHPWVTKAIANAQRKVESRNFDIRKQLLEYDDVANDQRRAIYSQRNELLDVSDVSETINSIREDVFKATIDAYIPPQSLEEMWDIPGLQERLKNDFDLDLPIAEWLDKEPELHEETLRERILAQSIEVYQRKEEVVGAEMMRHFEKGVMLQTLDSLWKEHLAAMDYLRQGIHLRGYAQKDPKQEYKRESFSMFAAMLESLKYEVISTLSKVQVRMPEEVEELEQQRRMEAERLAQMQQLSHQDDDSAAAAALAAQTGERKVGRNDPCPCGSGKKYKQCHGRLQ
# Sequence of Sialic acid-binding Ig-like lectin 9 (Homo sapiens) (Q9Y336 whole entry): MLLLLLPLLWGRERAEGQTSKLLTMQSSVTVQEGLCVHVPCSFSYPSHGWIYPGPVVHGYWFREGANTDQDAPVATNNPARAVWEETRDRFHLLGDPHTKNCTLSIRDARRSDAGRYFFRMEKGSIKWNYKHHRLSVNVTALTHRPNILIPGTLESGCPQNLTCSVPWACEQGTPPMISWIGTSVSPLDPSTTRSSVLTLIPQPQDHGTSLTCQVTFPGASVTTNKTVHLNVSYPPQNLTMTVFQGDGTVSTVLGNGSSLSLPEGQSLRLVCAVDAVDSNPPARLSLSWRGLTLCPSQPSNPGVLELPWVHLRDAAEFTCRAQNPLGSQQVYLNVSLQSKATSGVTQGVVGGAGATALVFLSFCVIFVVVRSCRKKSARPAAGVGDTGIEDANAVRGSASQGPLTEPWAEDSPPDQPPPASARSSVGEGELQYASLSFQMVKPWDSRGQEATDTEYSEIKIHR
Compound,Percent Effect [1],Percent Effect [2],Percent Effect [3],Percent Effect (Trypanosoma cruzi),Percent Effect [4],Percent Effect [5],Percent Effect (Homo sapiens),Percent Effect [6],Percent Effect [7],Percent Effect [8]
CCCc1noc(CN2CCCC2c2c(C)nn(C)c2OC)n1 (stereo not given),-8.89%,-2.67%,-1.2%,-1.61%,3.1%,2.29%,9.23%,-2.63%,-2.56%,-6.05%
CC(NC(=O)CCn1cncn1)c1nnc2n1CCCCC2 (stereo not given),-3.71%,20.8%,8.71%,5.04%,10.4%,1.93%,17.2%,3.92%,18.8%,-8.72%
CCOC(=O)CN1CCC2(CC1)CC(=O)c1ccc(OC)cc1O2,-2.51%,27.3%,8.34%,4.13%,-4.11%,19.1%,7.83%,1.93%,15%,-11%
Cc1cn2c(n1)CCC(NC(=O)c1cc(Br)cn1C)C2 (stereo not given),-8.37%,0%,0.858%,-3.41%,-1.33%,8.23%,12.4%,-1.58%,0%,-4.6%
NCc1cn(-c2ccccc2C(=O)NCc2ccccc2)cn1,-2.27%,14.7%,1.6%,-0.592%,1.33%,10.2%,26.2%,6.35%,15%,-23.1%
O=C(c1ccncc1)N1CCCC2(COCCN(c3ccccc3)C2)C1 (stereo not given),-5.29%,-1.3%,-2.94%,-6.72%,-5.26%,20%,0.424%,6.84%,7.69%,-1.75%
CCc1nc(CN(C)C2CCN(CCc3ccccn3)C2)no1 (stereo not given),-0.239%,21.3%,-5.99%,4.02%,-3.55%,22.8%,12.5%,6.84%,15.4%,-14.1%
O=C(C1CCC1)N1CCn2c(COc3ncccn3)nnc2C1,-7.65%,3.9%,-3.93%,-5.36%,-11.7%,12.8%,6.38%,0.526%,5.13%,-2.55%
Cc1nc(C)n(CC2CCCN2Cc2cn(-c3ccccc3)nn2)n1 (stereo not given),-2.72%,-2.67%,1.09%,-1%,-1.77%,2.97%,-1.44%,3.68%,0%,-6.83%
Cc1nc(C)n(CC2CN(CCOCC(F)(F)F)CCO2)n1 (stereo not given),-1.11%,0%,2.9%,0.602%,2.22%,0.594%,6.11%,-1.58%,2.56%,-2.07%
CCCn1ccc(C(=O)N2CCOC(c3nc(-c4cccs4)no3)C2)n1 (stereo not given),-2.75%,6.67%,6.13%,-1.18%,0%,4.76%,1.83%,5.29%,17.5%,-17.3%
CC[C@@H]1N(Cc2ccsc2)CCC[C@]12CCC(=O)N2C,-5.65%,3.9%,-0.653%,-1.69%,1.37%,2.66%,32.3%,-0.966%,-12.5%,0.966%
Cc1cc(-c2nn(C)c(Cl)c2CN2CCOCC(O)C2)no1 (stereo not given),-4.83%,13.5%,10%,4.37%,15.7%,13%,15.5%,2.66%,17.1%,-4.79%
CN(C)c1cc2c(nn1)CCN(C(=O)Cc1noc3ccccc13)C2,-0.898%,0%,-2.79%,6.85%,2.87%,-0.427%,-24.3%,4.31%,-1.21%,-2.37%
CC(C)NC(=O)N1CCC2(C1)CN(c1ccsc1)C(=O)CN2C (stereo not given),-2.47%,9.09%,-13.1%,-3.41%,5.26%,20.6%,-8.36%,6.84%,10.3%,10.4%
CCS(=O)(=O)N1C[C@@H](OCc2cccnc2)[C@H]2OCCC[C@H]21,-10.2%,1.3%,6.61%,-4.58%,-3.64%,7.68%,9%,4.74%,7.69%,0.0373%
Cc1ncc2c(n1)CN(CCCc1nc3ccccc3o1)CC2,-8.07%,10.7%,3.45%,0%,-3.1%,8.91%,-14.7%,22.6%,28.2%,-7.47%
CC(C)N(C)CC(=O)N1CCCC(c2ccc(C(=O)O)cc2)C1 (stereo not given),-7.71%,5.41%,3.58%,8.44%,-1.05%,1.71%,-11.9%,7.98%,17.1%,-2.58%
O=C(NCCn1ccnc1)N1CCCC1c1ccsc1 (stereo not given),-1.45%,10.3%,-12.8%,8.73%,1.64%,17.7%,-7.37%,6.22%,20.5%,-4.56%
Cc1ccc(-c2nc(CN3CCn4c(nnc4C4CC4)C3)cs2)o1,2.56%,0%,-11.3%,-0.0939%,-2.87%,16.3%,35.1%,5.26%,10.8%,-4.37%
